Screening data as filed in PubChem.
The list is not random: actives were taken first. Their share in the collection is about 21%.
NS1 inh = blocks influenza NS1 protein function. Potency, µM (titrated, usually from 46.1 µM), for inactives: at the highest dose activity, positive = more growth. 270,000 tested, 0.4% active. AID 2326; further: potency means the concentration at half of the fitted maximal effect; actives are rising curves; nearly all actives have a fitted effect of over 50% in size
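A cell-based growth assay was used: compounds that relieve NS1-induced slow growth of budding yeast raise OD600. Assay medium was yeast nitrogen base with ammonium sulphate and -URA supplement, pH 6.0, with 2% galactose.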
SARS PLP yeast = SARS-CoV PLP inhibition in yeast; S. cerevisiae expressing SARS-CoV PLpro, growth rescue; 330,000 tested, 0.19% active; Potency, µM (titrated, usually from 32.9 µM), for the others: top-dose activity, positive = growth rescue, hits mostly activators; further: potency means the concentration at half of the fitted maximal effect; 0% is about no effect; nearly all actives have a fitted effect of over 55% in size
Shiga inhibitor = Shiga toxin inhibition; Vero cells, Shiga toxin protein synthesis inhibition reporter; inhibition, % at 38.7 µM; 290,000 tested, 9.2% active; AID 2315; in the data active means inhibition mostly above about 28%, no sharp cut-off; inactive means mostly below about 43%; further: 0% is about no effect
Pf growth 48h = inhibits P. falciparum growth in the first generation, 48 h | AID 504832 | Potency, µM (doses to about 28.7 µM), inactives show at the top dose activity change, negative = inhibition, hits mostly inhibitors | 310,000 tested, 5.9% active | P. falciparum luciferase growth in erythrocytes, 48 h; active means well fitted inhibition curve with a large enough effect; inconclusive means small, poorly fitted or top-dose-only effect, or another doubt; inactive means no such curve, though single readings can be large or run the other way; further: potency means the concentration at half of the fitted maximal effect; on the % scale 0 is the no-effect control and ±100 the full control effect
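Here the parasites carry a stable luciferase gene and grow inside erythrocytes in Albumax-based RPMI medium with compound for one erythrocytic cycle. Activity is scored as loss of luminescent signal.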
Pf growth 96h = P. falciparum growth inhibition at 96 hours | 320,000 tested, 6.9% active | P. falciparum luciferase reporter growth, 96 h | Potency, µM (series often up to 28.7 µM), inactives show at the top dose activity change, negative = inhibition, most hits filed as inhibitors; active means well fitted inhibition curve with a large enough effect; inconclusive means small, poorly fitted or top-dose-only effect, or another doubt; inactive means no such curve, though single readings can be large or run the other way; further: potency means the concentration at half of the fitted maximal effect; on the % scale 0 is the no-effect control and ±100 the full control effect
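Plates of compound plus infected erythrocytes (2% hematocrit, 0.05% parasitemia final) incubate 96 hours, 37 C, 5% CO2. Detection reagent added; reduced luminescence from the parasites' luciferase reporter flags inhibition.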
CHX counter = counter-screen hit for Shiga toxin inhibitors, cycloheximide. 300,000 tested, 12% active. cell reporter, cycloheximide protein synthesis inhibition counterscreen. max response, %. AID 2314; in the data active means max response mostly above about 13%, no sharp cut-off; inactive means mostly below about 14%; further: read at 38.3 µM for the half of the compounds with a filed dose; 0% is about no effect
* marks the source's active call; other numbers are inactive results; i = inactive; ? = inconclusive; . = no result shown; [ ] = remark or other dose. Unless noted, the call rests on the fitted dose curve.

SMILES	NS1 inh	SARS PLP yeast	Shiga inhibitor	Pf growth 48h	Pf growth 96h	CHX counter
C=CCOC(=O)c1c(C)nc2cc3c(cc2c1C)OCO3	4%	5%	69*	40%	45%	29*
CC1CCN(S(=O)(=O)c2cccc(C(=O)NCc3ccco3)c2)CC1	4%	-1%	-1	-3%	21%	-3
CCCc1nc(C)c2c(=O)[nH]c(-c3cc(S(=O)(=O)N4CCN(CC)CC4)ccc3OCC)nn12	.	.	.	?	7.6µM*	.
COc1ccc(CNC(=O)C(=O)c2cn(CC(=O)N3CCCC3)c3ccccc23)cc1	1%	1%	81	66%	?	18*
CC(/C=C/C=C/c1ccccc1)=N/NC(=O)C(O)c1ccccc1 (configuration not stated)	-2%	-2%	37	5%	-3%	11
Cc1nc2c(c(=O)c3ccccc3n2C)c(=O)n1C1CCCCCC1	-5%	1%	21	-4%	38%	4
CCCOc1ccc(N2C(=O)CC(N(CCc3ccc(OC)c(OC)c3)C(=S)Nc3ccccc3)C2=O)cc1 (configuration not stated)	?	-14%	16	2.1µM*	?	13
Cc1cc2c(cc1S(=O)(=O)N1CCCC1)n(C)c(=O)c(=O)n2C	10%	1%	-9	-2%	13µM*	1
Cc1ccc(-n2nnc(-c3cc4ccccc4nc3Cl)n2)cc1	0%	0%	26	6%	10%	6
CCN(C[C@H]1N[C@@](C)(C(=O)OC)[C@H]2C(=O)N(C)C(=O)[C@@H]12)C(=O)Nc1ccc(C(F)(F)F)cc1	.	-2%	.	.	.	.
O=[N+]([O-])c1ccccc1S(=O)(=O)n1nnc2ccccc21	-12%	9%	6	11%	?	11
COC(=O)c1cccc(NC(=O)c2cccc([N+](=O)[O-])c2)c1	-10%	-2%	.	69%	28%	2
O=C(NNc1ccc([N+](=O)[O-])cc1)c1ccccc1F	-48%	-4%	21	16%	43%	25*
NC(=O)c1c[nH]c2ccccc12	4%	0%	6	?	43%	10
CC1CC(C)CN(C(=O)C2CCC(CNS(=O)(=O)c3ccccc3)CC2)C1 (configuration not stated)	-9%	-2%	-6	-29%	?	-7
O=C(CCCC(=O)N(c1ccc2c(c1)OCCO2)C(C(=O)NC1CCCCC1)c1ccc(Cl)cc1)Nc1ccccn1 (configuration not stated)	3%	1%	33*	?	?	24*
Cc1cccc(Cl)c1NC(=O)N1CCCN(c2nc3ccc(Cl)cc3s2)CC1	-3%	-2%	44*	?	?	25*
C=CCn1c(SCC(=O)OC)nc2sc3c(c2c1=O)CCN(C)C3	14%	-5%	-6	?	8%	-2
Cc1c(N=Cc2c(O)n(Cc3ccco3)c(=O)c3ccccc23)c(=O)n(-c2ccccc2)n1C	-1%	-1%	6	12µM*	17%	1
Cn1c(CNc2ccc(F)cc2)nc2ccccc21	-12%	-2%	71*	78%	-29%	34*
COc1ccc(-c2ccc(C(C)=O)cc2)cc1C1C2C=CCCC2(C)C(=O)N1Cc1ccccc1 (configuration not stated)	.	.	17	.	.	11
O=C(OCc1ccccc1Cl)c1ccc(-n2cnnc2)cc1	-79%	-6%	-13	6%	2%	-1
Cn1c(SCC(=O)N2CCCCCC2)nc2c(c1=O)SCC2	-1%	0%	-13	-26%	4.7µM*	8
Cc1ccc(C)c(S(=O)(=O)N2CCCOC2CNC(=O)C(=O)NC2CC2)c1 (configuration not stated)	6%	-4%	-5	1%	8%	2
CCN(CC)c1ccc(/C=N/NC(=O)c2ccc3nc[nH]c3c2)c(O)c1	-4%	3.2µM*	16	?	?	-3
Cc1nonc1C(=O)N/N=C/c1ccncc1	0%	-1%	51*	8%	8.3µM*	29*
COc1cccc(OCc2cc(C(=O)NC(C)c3cnn(C)c3C)no2)c1 (configuration not stated)	9%	4%	59*	4%	?	27*
Nc1nc(SCC(=O)Nc2ccccc2)nc2nc3c(cc12)CCCC3	?	-11%	63*	54%	-16%	17*
